The list is not random: actives were taken first. Their share in the collection is about 3.8%.
HepG2 viability: HepG2 cytotoxicity, counter-screen for TGF-b inhibitors; actives 0.76% (n = 410,000); HepG2 CAGA-GFP viability, ATP luminescence, 18 h; Potency, µM (highest dose often 46.1 µM), most hits filed as cytotoxic
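HepG2 CAGA-GFP cells (1000/well, DMEM with 1% FBS) received compound, then TGF-beta at 500 pg/mL final, and were incubated 18 hours at 37 degrees C. Viability was read by CellTiter-Glo luminescence. Media-only wells were set as complete cell-killing and DMSO as no toxicity.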
Nrf2 inh: Nrf2 pathway inhibition; A549 ARE-Fluc reporter, luciferase luminescence, 18-24 h; Potency, µM (doses to about 46 µM), most hits filed as inhibitors; actives 2.1% (n = 360,000); AID 504444; further: nearly all actives have a fitted effect of over 60% in size
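Reporter: ARE-Fluc in A549. Exposure: 18-24 h, 37 °C, 5% CO2, 5% FBS OPTI-MEM. Readouts: fluorescent cytotoxicity (CellTiter-Fluor), then luminescent Nrf2 signal after BugLite.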
A549 tox: counter-screen for Nrf2 inhibitors: cytotoxicity in A549 cells; A549 ARE-Fluc cells, CellTiter-Fluor viability, 18-24 h; Potency, µM (top dose mostly 46 µM), actives largely listed as inhibitors; actives 0.16% (n = 390,000); AID 504648
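A549 ARE_Fluc cells in 5% FBS OPTI-MEM were exposed to compounds in concentration-response for 18-24 h at 37 deg C. Viability was read by CellTiter-Fluor fluorescence (Ex 405/Em 525) after 30 min, before the luciferase read.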
S2 tox: viability counter-screen for ATXN expression inhibitors. S2 cells (HEK-293 line with an ATXN2-luciferase reporter) viability, CellTiter-Fluor protease fluorescence, 24 h. Potency, µM (titrated, usually from 56.7 µM), most hits filed as cytotoxic. actives 0.49% (n = 400,000). AID 651635; further: nearly all actives have a fitted effect of over 40% in size
TGFb inhibitor: inhibitors of TGF-b signaling; HepG2 CAGA-GFP TGF-b/SMAD3 reporter, GFP fluorescence, 18 h; TGF-beta stimulated, 500 pg/mL final; Potency, µM (highest dose often 46.1 µM), most hits filed as inhibitors; actives 1.2% (n = 410,000); AID 588855; further: nearly all actives have a fitted effect of over 65% in size
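Per well, imaged GFP fluorescence of HEPG2 CAGA-GFP cells gives the signal; cells get compound, then TGF-beta (500 pg/mL final), 18 h at 37 degrees C; %Activity versus -TGF-beta and +DMSO controls.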
ATXN2 expr inh: ATXN2 expression inhibition | Potency, µM (top dose mostly 57 µM), actives largely listed as inhibitors | actives 0.72% (n = 360,000) | HEK-293 ATXN2-luciferase reporter, luminescence, 24 h; further: nearly all actives have a fitted effect of over 55% in size
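qHTS (up to 57 uM final) was run with 24 h compound exposure of reporter cells at 37 °C. Each well was multiplexed: SteadyGlo luminescence measured ATXN2-luciferase expression after a fluorogenic Gly-Phe-AFC viability readout (25 uM final).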
Numbers stand for hits; – = inactive; ? = inconclusive; · = not tested or not shown. The call rests on the fitted dose curve; in most records, active means well fitted curve in the direction sought with a large enough effect; inconclusive means small, poorly fitted or top-dose-only effect, or another doubt; inactive means no such curve, though single readings can be large; an effect the other way counts as inactive or inconclusive.

SMILES | HepG2 viability | Nrf2 inh | A549 tox | S2 tox | TGFb inhibitor | ATXN2 expr inh
COc1ccc(CNc2nc3c(c(=O)n(Cc4ccc(Br)cc4)c(=O)n3C)n2C)cc1 | – | 18µM | – | – | – | –
CC(=O)N1c2ccc(S(=O)(=O)NCC3CCC(C(=O)Nc4cccc(C)c4)CC3)cc2CC1C (stereo not given) | – | ? | – | · | – | ·
Cc1cc(C)n2nc(N)c(N=Nc3ccccc3)c2n1 | – | ? | – | – | – | –
Cc1ccc(-c2n[nH]c3c2C(c2ccccc2)N(c2ccc(C(=O)O)cc2)C3=O)cc1 (stereo not given) | – | – | – | – | – | –
FC(F)(F)c1cccc(Oc2nc(-c3ccccc3)nnc2C(F)(F)F)c1 | – | – | · | – | – | –
Cn1c(=O)c2c(nc(NCc3ccco3)n2CCc2ccccc2)n(C)c1=O | – | 20.6µM | – | – | ? | –
O=C(N/N=C/c1cc([N+](=O)[O-])ccc1O)c1cccc2cc[nH]c12 | – | 23.1µM | ? | ? | 12.6µM | 3.16µM
COc1ccc(N(Cc2ccccc2)S(=O)(=O)c2cccc(C(=O)Nc3ncccc3C)c2)cc1 | – | 18.4µM | – | – | – | ·
COc1ccc(-c2nc(CN3CCN(c4ccccc4OC)CC3)c(C)o2)cc1 | – | 18µM | ? | – | – | –
Cc1cc(Nc2sc(C(=O)c3ccc(F)cc3)c(N)c2C(=O)Nc2ccc(F)cc2)ccc1Cl | – | · | 16µM | ? | ? | ?
CC(=O)Nc1ccc([C@H](C)C(=O)Nc2ncc(C(C)C)s2)cc1 | · | · | · | · | · | 0.344µM
CCOCCn1ccc2c(OCC(=O)Nc3ccc(OC)c(OC)c3)cccc2c1=O | – | 11.6µM | – | ? | – | ?
CCOc1cccc(-c2c(C(=O)N/N=C/c3sccc3C)nnn2-c2nonc2N)c1 | 4.47µM | 16.4µM | – | – | 10µM | ·
CCCCOc1cccc(C(=O)Nc2ccc(NC(=O)c3cccs3)cc2)c1 | – | ? | ? | 18µM | – | ?
Cc1ccc(-n2c(=O)c3sc4ccccc4c3n(C)c2=O)cc1F | – | ? | – | – | – | –
COc1ccc(-c2[nH]c(-c3ccc(OC)c(OC)c3)nc2SCC(=O)Nc2ccccc2)cc1 | – | 23µM | ? | ? | ? | –
CCOc1cc(CNCCO)cc(Br)c1OCc1ccccc1Cl | – | ? | – | – | ? | –
Cc1ccc(NC(=O)c2cn(-c3ccccc3)nc2-c2ccccc2)cc1 | – | – | – | – | ? | –
Cc1cc(N2CCN(C)CC2)nc2ccc(NC(=S)NCCCN3CCc4ccccc4C3)cc12 | – | – | – | 18µM | – | 32µM
CCc1cc(OCCOCCN(C)C)ccc1Cl | – | – | – | – | – | –
O=C(Nc1ccc2oc(-c3cccnc3)nc2c1)c1ccc(-c2ccccc2OC(F)(F)F)o1 | – | 0.65µM | – | ? | ? | –
O=C(Nc1ccc2nc(SCC(=O)N3CCCc4ccccc43)sc2c1)c1ccccc1 | – | 11.6µM | – | · | – | ·
CC1(C)CC(=O)C=C(c2ccc(Oc3ccccc3)cc2)C1=O | – | · | · | ? | – | –
COc1cccc(Nc2sc(C(=O)c3ccc(F)cc3)c(N)c2C(=O)NCc2ccc(Cl)cc2)c1 | – | · | – | – | ? | –
O=C1c2ccccc2C(=O)N1CCCCN(C(=O)c1cc([N+](=O)[O-])cc([N+](=O)[O-])c1)c1ccc(Cl)cc1 | – | 23µM | – | – | – | –
SMILES | HepG2 viability | Nrf2 inh | A549 tox | S2 tox | TGFb inhibitor | ATXN2 expr inh
Cn1nc(-c2ccc(C(=O)Nc3cccc(Cl)c3)cc2)c2ccccc2c1=O | – | 6.5µM | – | 40µM | – | 16µM
COc1ccc(S(=O)(=O)Nc2ccc3oc4c(c3c2)CCCC4)cc1 | – | ? | – | ? | 12.6µM | ?
CCCCOC(=O)c1ccc(NC(=O)CC2NCCNC2=O)cc1 (stereo not given) | – | – | – | – | – | –
COc1cc(OC)cc(C(=O)Oc2c(CN3CCOCC3)cc(Cl)c3cccnc23)c1 | – | – | – | ? | ? | –
Cc1ccc(/C=C2\SC(=S)N(CCCC(=O)NC3CCCC3)C2=O)cc1 | – | 10µM | – | – | – | 13µM
CCOC(=O)C1CCCC(NS(=O)(=O)c2ccc(NC(C)=O)cc2)C1 (stereo not given) | – | – | – | – | 11µM | –
Cc1oc(-c2ccc(C(=O)NCc3ccccc3F)cc2)nc1COc1ccccc1 | – | ? | – | – | – | –
Clc1ccc(SCc2cc(N3CCOCC3)nc(-c3ccccn3)n2)cc1 | – | ? | – | ? | ? | 6.31µM
COc1ccc(N2CCN(C(=O)C3CCN(S(=O)(=O)c4cccs4)CC3)CC2)cc1 | – | ? | – | – | ? | –
Cn1c(SCC(=O)Nc2ccc(NC(=O)c3cccc(F)c3)cc2)nnc1-c1ccncc1 | – | – | – | – | – | –
Cc1cccc(NC(=O)c2nc[nH]c2C(=O)NCCCNC(=O)c2[nH]cnc2C(=O)Nc2cccc(C)c2)c1 | – | – | – | – | – | –
CCn1ncc(Cl)c1C(=O)Nc1cc(Cl)ccc1Cl | – | · | – | – | – | –
Cn1c(=O)c2c(nc(N/N=C/c3ccc(OC(=O)c4ccco4)cc3)n2Cc2ccccc2)n(C)c1=O | – | 16.4µM | – | ? | ? | –
Cc1ccc(S(=O)(=O)N2C[C@H]3n4c(=O)ccc(=O)n4C[C@H](OC(=O)NCC4CCCCC4)[C@@]3(O)C2)cc1 | – | · | · | 22µM | ? | 16µM
N/C(=N\OC(=O)/C=C/c1ccccc1Cl)c1cccnc1 | – | ? | – | – | – | –
COc1cc(CNC2CCCCCCC2)cc(Br)c1OCC#N | – | – | – | – | – | –
O=C1C=C(c2ccc(CO)cc2)C[C@@H](c2ccc(F)cc2)C1 | – | · | · | – | ? | –
CCOC(=O)CNC(=O)c1cc2c(=O)n3cccc(C)c3nc2n1C | – | – | – | · | – | ·

From PubChem
